Experimental data published in PubChem BioAssay AID2685 (National Center for Advancing Translational Sciences (NCATS), 2010).
In all, about 320,000 compounds went through this assay and about 2,100 (0.66%) were called active. Roughly 53% stayed inconclusive and do not appear here. The sample holds actives, similar compounds and a random draw of the others, so the mix is not that of the screen. The call rests on the fitted dose curve; in most records, active means well fitted inhibition curve with a large enough effect in the signal ratio, with a control signal flat (not every such curve was filed as active); inconclusive means small, poorly fitted or top-dose-only effect, or effect the other way, or a change in a side signal; inactive means flat fitted curve, though single readings scatter; the % refers to the signal ratio.

assay: qHTS Assay for Lipid Storage Modulators in Drosophila S3 Cells; conditions: BODIPY lipid droplet fluorescence, 18-24 h, cells fed with added oleic acid; cell number change: measured here: cell count max response; series mostly up to 46.1 µM; lipid storage change, negative = inhibition: at the top concentration;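 on cell number change: cells counted by Cell Tracker Red CMTPX staining in the red channel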; on lipid storage change, negative = inhibition: on the % scale 0 is the no-effect control and ±100 the full control effect
Procedure, shortened: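 Drosophila S3 cells loaded with oleic acid (400 uM, as added) and compounds at several concentrations; lipid droplets imaged by 488-nm laser-scanning cytometry, 500–530 nm intensity and object ratio to cell channel. Percent activity normalized to 20 uM Triacsin C.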
Potency means the concentration at half of the fitted maximal effect.

| SMILES | lipid storage change, negative = inhibition | cell number change | Potency | outcome |
| --- | --- | --- | --- | --- |
| CCN1CCN(Cc2c(C(=O)N/N=C(\C)c3ccc(Cl)c(Cl)c3)nnn2-c2nonc2N)CC1 | -18.5% (inactive) | -0.855% |  |  |
| CC1CCN(C(=O)c2cc(Cl)nc3ccccc23)CC1 | 13.5% (inactive) | -4.42% |  |  |
| O=C(Nc1ccc(C(=O)N2CCOCC2)cc1)c1cnn2c(C(F)F)cc(-c3ccccc3)nc12 | 12.7% (inactive) | 19.9% |  |  |
| CCOc1ccc(/C=C/C2=Cc3c(sc(NC(=O)CSc4n[nH]c(N)n4)c3C#N)C(C)(C)C2)cc1 |  | -29.6% | 14.6 µM (active) |  |
| CC(C)(C)c1cc(OC(=O)c2ccncc2)ccc1O |  | -10.2% |  | inactive |
| CCOc1ccc(CCNC(=O)c2cccc(S(=O)(=O)N3CCN(C(C)=O)CC3)c2)cc1OCC | -10.5% (inactive) | -4.38% |  |  |
| COc1ccc(C(=O)C(C)OC(=O)c2cccc(S(=O)(=O)Nc3cc(Cl)c(OC)cc3OC)c2)cc1 (stereo not given) | 19.9% (inactive) | -7.94% |  |  |
| CCOc1ccc(Br)cc1S(=O)(=O)NCc1ccncc1 | 15.6% (inactive) | 3.33% |  |  |
| O=C(CN1CCN(S(=O)(=O)c2ccccc2)CC1)Nc1ccnn1C1CCCC1 | -14.9% (inactive) | -2.45% |  |  |
| COCCCn1c(C)nnc1-c1cnn(-c2ccccc2)c1N | 10.4% (inactive) | 22.6% |  |  |
| O=C(NCc1ccc(N2CCCC2=O)cc1)c1ccc(F)cc1 | 0.839% (inactive) | 1.24% |  |  |
| Cc1ccc(NS(=O)(=O)c2ccc(C(=O)OCC(=O)Nc3cc(C)on3)cc2)cc1 | -0.058% (inactive) | -18.1% |  |  |
| COc1cc(COC(=O)c2cnc(C)cn2)c(OC)cc1Br |  | 4.62% | 0.517 µM (active) |  |
| O=C(Cc1ccc(Cl)c(Cl)c1)Nc1ccc(S(=O)(=O)Nc2ncccn2)cc1 |  | 8.75% |  | inactive |
| CN1CCN(C(=O)CCn2c(=O)c3cccn3c3cccnc32)CC1 | -18.5% (inactive) | 17.7% |  |  |
| COc1ccc(OC)c(CNC(=O)C2CCCN(c3ncnc4c3nc3n4CCCCC3)C2)c1 (stereo not given) |  | -11.8% | 2.31 µM (active) |  |
| CN(C)CCCNCCCNC(=O)/C(=N\O)c1ccccn1 | 1.85% (inactive) | 11.1% |  |  |
| COc1cccc(N(C(=O)CS(=O)CC(=O)Nc2ccc(F)cc2)C(C(=O)NC2CCCCC2)c2cccs2)c1 (stereo not given) | -10.8% (inactive) | -4.8% |  |  |
| COc1ccc(NC(=O)c2nc(SC)ncc2Cl)cc1 | 20% (inactive) |  |  |  |
| COc1ccc(OC2C(=O)N(Cc3ccc(F)cc3)C2c2ccc(OC)c(OC)c2)cc1 (stereo not given) | 0.24% (inactive) |  |  |  |
| NS(=O)(=O)c1ccc(CNC(=O)CSc2nc3ccc(Cl)cc3[nH]2)cc1 | -1.11% (inactive) | -16.1% |  |  |
| O=C(NCCN1C(=O)S/C(=C\c2cccc(Cl)c2Cl)C1=O)C1=COCCO1 |  | -26.2% | 11.6 µM (active) |  |
| Cc1nnc(NC(=O)CSc2nc3ccccc3o2)s1 | -5.01% (inactive) | -14% |  |  |

| SMILES | lipid storage change, negative = inhibition | cell number change | Potency | outcome |
| --- | --- | --- | --- | --- |
| Cc1ccc(N2CC(C(=O)NCCS(=O)(=O)N3CCN(c4ccc(F)cc4)CC3)CC2=O)cc1 (stereo not given) |  | -2.39% | 2.06 µM (active) |  |
| O=C(Nc1cccc(C(=O)Nc2cccc(Br)c2)c1)c1ccccc1 |  | 0.351% | 5.8 µM (active) |  |
| O=C(NN=C1C2CC3CC1CC(Cl)(C3)C2)c1ccccn1 | 8.32% (inactive) | 10.9% |  |  |
| CCCSC1=N/C(=C\c2ccc([N+](=O)[O-])o2)C(=O)S1 | 17.3% (inactive) | 18.4% |  |  |
| Cc1nc(N2CCCCC2)sc1C(=O)c1cccc([N+](=O)[O-])c1 | -23.7% (inactive) | -2.77% |  |  |
| CC(=O)Nc1ccc(OC(=O)c2cc([N+](=O)[O-])ccc2Cl)cc1 |  |  |  | inactive |
| Cc1ccc(CCNC(=O)C2CCCN(S(=O)(=O)N3CC(C)CC(C)C3)C2)cc1 (stereo not given) | -23.2% (inactive) | -24.2% |  |  |
| CCCCC(=O)Nc1ccc(C(=O)N2CCN(C)CC2)cc1 |  |  |  | inactive |
| C=CCn1c(C)c(C(C)=O)c(N2CCN(c3ccccc3)CC2)nc1=S | 4.46% (inactive) | -14.3% |  |  |
| CCN(C(=O)CSc1nnc(-c2ccccc2)n1C)C1CCS(=O)(=O)C1 (stereo not given) | 10.8% (inactive) |  |  |  |
| O=C(NC1CCSC1=O)c1ccc(Oc2cccc(C(F)(F)F)c2)nc1 (stereo not given) |  | -7.23% |  | inactive |
| CCc1nccn1S(=O)(=O)c1cc(OC)ccc1OC |  |  |  | inactive |
| CCOC(=O)c1cc(CC)sc1/N=C/c1c(O)ccc2ccccc12 |  | 1.95% |  | inactive |
| O=C(c1ccc([N+](=O)[O-])o1)N1CCN(Cc2ccccc2)CC1 |  | -14.3% | 25.9 µM (active) |  |
| CCOc1ccc(S(=O)(=O)NCCc2cn3ccccc3n2)cc1 | 13.3% (inactive) | 6.49% |  |  |
| O=C(CN(Cc1ccccc1)C(=O)CCC(=O)Nc1nccs1)NCc1ccccc1 | -11.3% (inactive) | -17.1% |  |  |
| CCN(C(=O)CN1CCN(c2cccc(Cl)c2)CC1)c1c(N)n(Cc2ccccc2)c(=O)[nH]c1=O | 8.94% (inactive) | -10% |  |  |
| O=C(NCC1CCCCC1)c1cccc(S(=O)(=O)N2CCCC2)c1 | 6.69% (inactive) | 3.1% |  |  |
| CC(C)(C)c1ccc(Cn2nnc3c(=O)[nH]c(C4CCN(C(=O)c5ccco5)CC4)nc32)cc1 |  | -8.06% | 20.6 µM (active) |  |
| Cc1ccc(/C=C(\C#N)C(=O)NCc2ccco2)o1 |  |  |  | inactive |
| COc1cccc(CNC(=O)C2CCN(S(=O)(=O)N3CCC4(CC3)OCCO4)CC2)c1 | 22.2% (inactive) | 8.33% |  |  |
| CC1(C)c2ssc(=S)c2-c2ccccc2N1C(=O)c1ccco1 |  | 1.38% | 8.2 µM (active) |  |
| O=C(Nc1nc2c(Cl)cccc2s1)c1ccc([N+](=O)[O-])o1 |  | -16.1% | 11.6 µM (active) |  |
